Potency data for 17 compounds are collected here from PubChem BioAssay (NCATS).

Records with an inconclusive call do not appear. Entries that show only a call come without a potency. The source made the active and inactive calls. Calls come from the whole dose curve; as a rule, active = well fitted inhibition curve with a large enough effect; inconclusive = small, poorly fitted or top-dose-only effect; inactive = no such curve, though single readings can be large or run the other way.

This test deals with Retinaldehyde dehydrogenase 3 (Homo sapiens) (UniProt P47895). In words: qHTS for Inhibitors of the Aldehyde Dehydrogenase Family (ALDH1A3) Primary screen (AID 2061315). Particulars: ALDH inhibition qHTS; series mostly up to 56 µM.
As for `Cc1cc(NC(=O)Nc2nnc(C3CCCCC3)s2)ccc1Br`, the Potency result is “inactive”.

As to `O=C(O)c1ccc(O)c2ncc(NC3CCNCC3)cc12`, the Potency result is “inactive”.

Turning to `CC(C)(C)N[S+](=O)([O-])c1cccc(-c2nnc(SCC(=O)Nc3ccc(C(=O)O)cc3)n2-c2ccccc2)c1`, the Potency entry was “inactive”.

As to `Cc1cc2c(s1)c1cnn(Cc3ccc(C(=O)O)cc3)c(=O)c1n2C`, the Potency entry is “inactive”.

As for `COc1ccc(C2=Nn3c(nnc3-c3ccccc3Cl)SC2)cc1O[C@H]1CCOC1`, the Potency result was “inactive”.

`CCOc1ccc(CCNC(=O)c2cc3ccccc3n2Cc2cc(C)cc(C)n2)cc1OCC`: the Potency entry was “inactive”.

Turning to `Cc1ccc(OCCn2c(CCNC(=O)C3CCC3)nc3ccccc32)cc1`, the Potency result was “inactive”.

For the compound `CCc1cccc(CC)c1OCc1cc(C2Nc3ccccc3C(=O)N2Cc2ccco2)ccc1OC` (configuration not stated), the Potency result was “inactive”.

For `COCCN(CCOC)c1nc(C)nc2c1nc(-c1ccccc1)n2CCN1CCCC1`, the Potency entry was “inactive”.

For the compound `CN(C)c1cnc2c(O)cccc2c1`, the Potency result was “inactive”.

With `CCC(C)/C=C(C)/C=C/C1=CC2=CC(=O)C(C)(O)C(OC(C)=O)C2CO1` (configuration not stated), the Potency entry is “inactive”.

Take `COc1c2cc(c(O)c1OC)CCCCC(O)CCc1ccc(O)c-2c1` (configuration not stated): the Potency entry was “inactive”.

For `Cc1cc2c(s1)c1cnn(Cc3ccc(F)c(C)c3)c(=O)c1n2C`, the Potency result was “inactive”.

For `COC(=O)c1ccc(-c2c(NC(C)=O)sc3c2CCNC3)cc1`, the Potency result was “inactive”.

As for `COc1cccc(C2c3c(ncn(-c4cccc(C#N)c4)c3=N)Oc3ccc4ccccc4c32)c1` (configuration not stated), the Potency entry is “inactive”.

On to `O=C1CCCC2=C1C1(CCCCC1)N=C(Nc1nc3ccccc3o1)N2`, for which the Potency result was “inactive”.

As to `CCC(O)(c1nnc(NCc2ccc3c(-c4ccc(F)cc4)cc(=O)oc3c2)o1)C(F)(F)F` (configuration not stated), the Potency result is “inactive”.
